This note sets out measurements from PubChem BioAssay (NCATS).

Records with an inconclusive call do not appear. Entries that show only a call come without a potency. Calls of active or inactive are those of the source. Calls follow the shape of the dose curve; as a rule, active = well fitted inhibition curve with a large enough effect; inconclusive = small, poorly fitted or top-dose-only effect; inactive = no such curve, though single readings can be large or run the other way. Residues, ends and D or L forms follow the SMILES beside them. *: point of attachment. Cbz = O=C(OCc1ccccc1)*

Papain (Carica papaya), sequence (P00784 whole entry, looked up): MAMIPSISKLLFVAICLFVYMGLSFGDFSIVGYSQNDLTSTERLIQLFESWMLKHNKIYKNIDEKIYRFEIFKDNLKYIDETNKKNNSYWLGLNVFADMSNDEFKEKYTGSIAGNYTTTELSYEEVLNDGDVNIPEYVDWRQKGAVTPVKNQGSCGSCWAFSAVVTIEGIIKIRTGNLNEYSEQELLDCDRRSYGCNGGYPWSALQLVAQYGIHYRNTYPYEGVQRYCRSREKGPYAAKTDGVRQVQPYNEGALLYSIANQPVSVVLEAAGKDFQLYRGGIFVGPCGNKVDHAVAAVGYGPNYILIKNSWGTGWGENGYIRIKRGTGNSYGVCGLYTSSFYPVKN

System in the first test: not listed separately
In words: Counterscreen qHTS for small molecule stabilizers of the endoplasmic reticulum resident proteome: GLuc-NoTag assay (AID 1508627). The following applies: Gaussia luciferase NoTag secretion counterscreen, luminescence, thapsigargin 100 nM for final 4 h; series mostly up to 76.4 µM. In a few lines:
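Counterscreen line: SH-SY5Y-GLuc-NoTag. Seed, 5 h; compound, 19 h; thapsigargin 100 nM, 4 h; 37C/5% CO2. Readout: secreted GLuc luminescence, coelenterazine 0.07x final, no lysis.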
For orientation: A counterscreen serves to expose hits that act by an unwanted route or on another target.
With `O=C(O)CCC(=O)N1CCCC1C(=O)O` (configuration not stated), the Potency result was “inactive”.

`NC(N)=NC(N)=Nc1ccccc1`: the Potency result is “inactive”.

In the case of `Cc1nc(N=Nc2ccc(S(=O)(=O)O)cc2S(=O)(=O)O)c(COP(=O)(O)O)c(C=O)c1O`, the Potency entry is “inactive”.

System in another test: not listed separately
Briefly: Confirmatory qHTS for small molecule stabilizers of the endoplasmic reticulum resident proteome: Secreted ER Calcium Modulated Protein (SERCaMP) assay (AID 1508628). Also: nearly all actives have a fitted effect of over 40% in size. The following applies: SERCaMP secreted luciferase ER calcium/proteostasis reporter; series mostly up to 76.3 µM. Summed up:
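Reporter secretion upon ER calcium depletion (100 nM thapsigargin, 4 h, 37C) is measured as medium luminescence with coelenterazine, after 16 h compound pretreatment of SH-SY5Y-GLuc-SERCaMP cells; primary at three concentrations up to 38.3 uM, follow-up at 11 (up to 76.6 uM).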
Turning to `O=C(O)CCC(=O)N1CCCC1C(=O)O` (configuration not stated), the Potency entry was “inactive”.

With `NC(N)=NC(N)=Nc1ccccc1`, the Potency entry was “inactive”.

Consider `Cc1nc(N=Nc2ccc(S(=O)(=O)O)cc2S(=O)(=O)O)c(COP(=O)(O)O)c(C=O)c1O`, for which the Potency result was “inactive”.

System in another test: not listed separately
Briefly: Primary qHTS for small molecule stabilizers of the endoplasmic reticulum resident proteome: Secreted ER Calcium Modulated Protein (SERCaMP) assay (AID 1508630). The following applies: SH-SY5Y GLuc-SERCaMP (Gaussia luciferase released on ER calcium loss) secretion, thapsigargin, luminescence; series mostly up to 38.4 µM. In a few lines: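 The SH-SY5Y reporter protocol was run at 3 concentrations up to 38.3 uM (primary) or 11 concentrations (follow-up): 16 h compound, 100 nM thapsigargin for 4 h, then extracellular luciferase luminescence.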
(In general: In qHTS, concentration-response curves come from the screen itself.)
As for `NC1CONC1=O` (configuration not stated), the Potency result is “inactive”.

Turning to `CC(=O)[C@H]1CCC2C3CC=C4C[C@@H](OS(=O)(=O)O)CC[C@]4(C)C3CC[C@@]21C` (some centres not stated), the Potency result was “inactive”.

For `COc1ccc2c(c1)c(CC(=O)O)c(C)n2C(=O)c1ccccc1`, the Potency entry is “inactive”.

As for `Cc1nc2c(OCc3ccccc3)cccn2c1CC#N`, the Potency entry was “inactive”.

In the case of `CCCCOc1cc(CC2CNC(=O)N2)ccc1OC` (configuration not stated), the Potency entry is “inactive”.

As to `OCC1NCC(O)C(O)C1O` (configuration not stated), the Potency entry is “inactive”.

With `CC(C)(C)c1ccc(/C=C/C(=O)Nc2ccc3c(c2)OCCO3)cc1`, the Potency entry was “inactive”.

With `CCCCCC(O)CCCC(=O)O` (configuration not stated), the Potency entry is “inactive”.

Consider `Cn1cc(C(=O)OCC2CCN(CCNS(C)(=O)=O)CC2)c2ccccc21`, for which the Potency entry was “inactive”.

As to `CCCCCCC(=O)OC1CC(C)(C)NC(C)(C)C1`, the Potency result is “inactive”.

Consider `COc1ccc(C(=O)NCc2cccnc2)cc1C(=O)NCc1cccnc1`, for which the Potency entry is “inactive”.

Take `C=CCN1CCc2c(cc(O)c(O)c2Cl)C(c2ccccc2)C1` (configuration not stated): the Potency result was “inactive”.

Consider `NCC(O)(CS(=O)(=O)O)c1ccc(Cl)cc1` (configuration not stated), for which the Potency entry is “inactive”.

`COc1cc(CC(=O)O)ccc1O`: the Potency entry is “inactive”.

On to `O=C(O)c1ccccc1Nc1ccccc1`, for which the Potency entry is “inactive”.

With `Nc1ncnc2c1nc(Br)n2C1OC2COP(=O)(O)O[C@@H]2C1O` (some centres not stated), the Potency result is “inactive”.

With `Cc1nc(N=Nc2ccc(S(=O)(=O)O)cc2S(=O)(=O)O)c(COP(=O)(O)O)c(C=O)c1O`, the Potency entry was “inactive”.

On to `Nc1nc2c(cnn2CCc2ccccc2)c2nc(-c3ccco3)nn12`, for which the Potency entry was “inactive”.

For the molecule `CC(C)[C@H](NC(=O)OCc1ccccc1)C(=O)N[C@H](C=O)Cc1ccccc1` (Cbz-Val-Phe-aldehyde), the Potency result was “inactive”.

For the molecule `COc1cccc(OC)c1OCCNCC1CSc2ccccc2O1` (configuration not stated), the Potency result is “inactive”.

Take `N=S(=O)(O)Cc1noc2ccccc12`: the Potency entry is “inactive”.

Consider `CC(O)C(O)[C@H]1CNc2nc(N)[nH]c(=O)c2N1` (some centres not stated), for which the Potency entry was “inactive”.

On to `Oc1cc(O)c2c(c1)O[C@H](c1ccc(O)c(O)c1)[C@@H](O)C2`, for which the Potency result is “inactive”.

With `CCCCCCN(CCCCCC)C(=O)Cc1c(-c2ccc(F)cc2)[nH]c2ccccc12`, the Potency result is “inactive”.

`Cn1cc(C(F)(F)F)nc1-c1ccc(OCC(O)CNCCOc2ccc(O)c(C(N)=O)c2)cc1` (configuration not stated): the Potency result was “inactive”.

As to `CC(=O)NCCc1c[nH]c2ccc(O)cc12`, the Potency result was “inactive”.

For `NCCS(=O)O`, the Potency result is “inactive”.

`N[C@H](C(=O)O)c1cc(O)cc(O)c1`: the Potency result was “inactive”.

Another test addresses Papain (Carica papaya) (UniProt P00784). Briefly: Primary qHTS assay for inhibitors of the protease papain (AID 1645873).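 Also: papain turnover of Z-FR-AMC read as the AMC fluorescence gain over 10 min.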 Also: potency is read from the fitted curve at half-maximal effect. The following applies: papain Z-FR-AMC cleavage, AMC fluorescence; series mostly up to 49.8 µM.
Consider `NC1CONC1=O` (configuration not stated), for which the Potency entry is “inactive”.

With `CC(=O)[C@H]1CCC2C3CC=C4C[C@@H](OS(=O)(=O)O)CC[C@]4(C)C3CC[C@@]21C` (some centres not stated), the Potency was 28.2 µM (active).

With `CC1=C(/C=C/C(C)=C/C=C/C(C)=C\C(=O)O)C(C)(C)CCC1`, the Potency result is “inactive”.

`COc1ccc2c(c1)c(CC(=O)O)c(C)n2C(=O)c1ccccc1`: the Potency result was “inactive”.

`Cc1nc2c(OCc3ccccc3)cccn2c1CC#N`: the Potency result was “inactive”.

In the case of `O=C(O)CCC(=O)N1CCCC1C(=O)O` (configuration not stated), the Potency entry is “inactive”.

In the case of `CCCCOc1cc(CC2CNC(=O)N2)ccc1OC` (configuration not stated), the Potency entry is “inactive”.

On to `OCC1NCC(O)C(O)C1O` (configuration not stated), for which the Potency result was “inactive”.

For `CC(C)(C)c1ccc(/C=C/C(=O)Nc2ccc3c(c2)OCCO3)cc1`, the Potency result is “inactive”.

For `CCCCCC(O)CCCC(=O)O` (configuration not stated), the Potency entry was “inactive”.

In the case of `O=C(O)Cc1c[nH]c2ccc(O)cc12`, the Potency result was “inactive”.

With `Cn1cc(C(=O)OCC2CCN(CCNS(C)(=O)=O)CC2)c2ccccc21`, the Potency result is “inactive”.

As to `CCCCCCC(=O)OC1CC(C)(C)NC(C)(C)C1`, the Potency entry is “inactive”.

In the case of `COc1ccc(C(=O)NCc2cccnc2)cc1C(=O)NCc1cccnc1`, the Potency result is “inactive”.

For the molecule `C=CCN1CCc2c(cc(O)c(O)c2Cl)C(c2ccccc2)C1` (configuration not stated), the Potency entry was “inactive”.

For the molecule `NCC(O)(CS(=O)(=O)O)c1ccc(Cl)cc1` (configuration not stated), the Potency result was “inactive”.

`NC(N)=NC(N)=Nc1ccccc1`: the Potency result was “inactive”.

Consider `COc1cc(CC(=O)O)ccc1O`, for which the Potency entry was “inactive”.

With `O=C(O)c1ccccc1Nc1ccccc1`, the Potency entry is “inactive”.

Turning to `Nc1ncnc2c1nc(Br)n2C1OC2COP(=O)(O)O[C@@H]2C1O` (some centres not stated), the Potency result is “inactive”.

Take `Cc1nc(N=Nc2ccc(S(=O)(=O)O)cc2S(=O)(=O)O)c(COP(=O)(O)O)c(C=O)c1O`: the Potency entry is “inactive”.

For `N=S(=O)(O)Cc1noc2ccccc12`, the Potency result was “inactive”.

For the molecule `CC(O)C(O)[C@H]1CNc2nc(N)[nH]c(=O)c2N1` (some centres not stated), the Potency was 25.1 µM (active).

For the molecule `Oc1cc(O)c2c(c1)O[C@H](c1ccc(O)c(O)c1)[C@@H](O)C2`, the Potency entry is “inactive”.

On to `Cn1cc(C(F)(F)F)nc1-c1ccc(OCC(O)CNCCOc2ccc(O)c(C(N)=O)c2)cc1` (configuration not stated), for which the Potency entry was “inactive”.

For `CC(=O)NCCc1c[nH]c2ccc(O)cc12`, the Potency result is “inactive”.

Turning to `NCCS(=O)O`, the Potency result was “inactive”.

As for `N[C@H](C(=O)O)c1cc(O)cc(O)c1`, the Potency entry is “inactive”.
